According to the supplement of paper PMC3334620:
Over roughly 33,000 sequences, “E-score (-0.5 to 0.5)” has its median near -0.01; the highest 2% begin near 0.26. Many of the other results were omitted from the sample, so the highest values are more common in it than they were.

Each sequence was assayed against Ste12 (UniProt P13574) (assay: PBM E-score (8-mer binding enrichment) (E-score (-0.5 to 0.5)); higher = stronger / more preferred TF binding). Conditions: protein concentration: 200 nM; construct: GST-DNA-binding domain.
Method in brief: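 PURExpress in vitro transcription/translation supplied GST-tagged yeast transcription factors, either full-length or DNA-binding domain. Applied at about 100-200 nM to universal all-10-mer Agilent arrays double-stranded by primer extension, the bound protein was detected with fluorescent anti-GST. E-scores, modified Wilcoxon-Mann-Whitney statistics, were given by the Universal PBM Analysis Suite to ungapped eight-base words pooled with their reverse complements after masliner normalisation.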

Chain of UniProt P13574 (P13574 whole entry, the tested form may be a part): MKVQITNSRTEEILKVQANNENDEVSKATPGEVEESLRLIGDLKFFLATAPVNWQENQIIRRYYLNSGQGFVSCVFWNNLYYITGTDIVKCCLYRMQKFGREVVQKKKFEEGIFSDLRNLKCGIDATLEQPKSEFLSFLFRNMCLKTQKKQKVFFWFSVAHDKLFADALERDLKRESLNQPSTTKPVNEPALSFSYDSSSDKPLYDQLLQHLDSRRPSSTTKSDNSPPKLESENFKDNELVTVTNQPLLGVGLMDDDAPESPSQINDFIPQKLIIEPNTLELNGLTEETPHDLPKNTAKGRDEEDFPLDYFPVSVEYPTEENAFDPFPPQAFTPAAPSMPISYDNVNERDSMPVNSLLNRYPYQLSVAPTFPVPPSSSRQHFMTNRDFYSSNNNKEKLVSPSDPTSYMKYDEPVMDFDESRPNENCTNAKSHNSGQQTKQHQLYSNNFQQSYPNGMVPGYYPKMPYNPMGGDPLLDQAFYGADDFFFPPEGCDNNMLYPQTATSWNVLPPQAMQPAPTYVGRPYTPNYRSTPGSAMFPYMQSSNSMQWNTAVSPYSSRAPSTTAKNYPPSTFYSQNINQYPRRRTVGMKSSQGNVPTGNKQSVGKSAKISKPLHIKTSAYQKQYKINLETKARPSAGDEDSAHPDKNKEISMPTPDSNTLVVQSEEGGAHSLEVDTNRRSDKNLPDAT

Sequence | PBM E-score
GCACCAGC | -0.101
TGCTTTAA | 0.199
AAAATGCA | 0.00439
CACAAAGC | 0.0779
ACAGTTGC | -0.0387
GACTCCCC | -0.26
GGCCGACC | -0.123
GCCGCGGC | 0.29
GAAACGTC | 0.303
CAGTTAGC | -0.218
AATTTTTC | 0.181
GGGGTTCA | -0.0134
GTCTCCAA | 0.0569
GCTTATTA | 0.0471
CACGCGTG | 0.221
CTACGCTC | -0.00605
GGTCCTTA | 0.0224
AAAAATCA | 0.254
GCCTGAAC | -0.209
CGAGCCAG | -0.0693
ATAATTAA | 0.276
GGAGGGGA | 0.366
AATGGCCT | -0.00519
ACAGCTCG | -0.157
CATGGTTC | 0.19

Sequence | PBM E-score
CATGAGCG | -0.0776
AAAACGGA | 0.273
CCCGTCAC | 0.0322
AAACTTAA | 0.298
ATTTTAAC | 0.19
ATCAAACC | 0.217
ATAAAGCC | 0.00222
ATTAATCG | 0.273
CTAAAAAG | 0.218
ACACATAA | 0.19
AATTTTAG | 0.105
AAAGTGGG | 0.182
CGCCCCTC | 0.351
CAACAGAC | -0.018
CACCCATA | 0.105
GCCCTCGA | -0.216
ACAGTGCC | -0.0356
CGCTAGTC | -0.27
ATAAACCG | 0.0871
GAATAAGC | -0.0403
ATTAATAG | 0.283
CGGGTTTA | 0.304
ACAGCCGT | -0.0628
CCCGGCGG | 0.0682
GATCTGCC | 0.0158

Sequence | PBM E-score
GAAACCGA | 0.267
GAACACTA | -0.13
TTCAAAAA | 0.298
TCTTGAAA | 0.308
TGGAAAAA | 0.302
CAATCCCG | 0.321
TCCTGAAA | 0.25
GTTTTGAA | 0.189
AGAGCCCC | -0.201
AACATTTC | 0.0303
AGTTGAGC | -0.152
AGTTTGAA | 0.174
CACACCAG | 0.0883
GCTCTACC | -0.167
CTCACCAC | -0.168
CCTGGTAG | -0.00862
AAAATATA | 0.241
ACTGAAAA | 0.101
TAGTTTGA | 0.0916
GCTTTAAA | 0.155
ACTAAAAG | 0.1
CAGTGGGA | -0.0936
AATTTTGG | 0.104
GCCTGGGA | -0.23
CTTGGTTA | 0.052

Sequence | PBM E-score
CGAATACA | 0.0383
GGCTGAAA | 0.27
GTTTTTTA | 0.149
TCGTAAAA | 0.279
GTGTTTTA | 0.405
TATTCAGA | 0.029
AAAAATAG | 0.24
GAAATATC | 0.0344
ACCCACCC | 0.314
CACTTTAA | 0.159
CACCGCAC | -0.00376
CGCAATCA | 0.0872
GGCCCCAC | -0.181
ACATTTTG | 0.0789
ATGTTTAG | 0.214
AAGGATAA | -0.00803
AAATTTAT | 0.263
CATGTTGC | -0.0677
ACCTGCAA | -0.0499
AAACTGTT | 0.162
AGGGGAGG | 0.348
ACAACTCG | 0.0864
AAACACGA | 0.129
AGTAGAAA | 0.297
AGGTTTCA | 0.451

Sequence | PBM E-score
CCGCCTCC | -0.123
ATAAATTC | 0.102
ATTTTACC | 0.277
CACGAAAA | 0.243
ACAAATCA | 0.0844
TAAACACA | 0.175
AAAATAAC | 0.2
ATGATTGC | 0.146
CGTTTCAC | 0.453
ATCTCAAT | 0.0795
TGATACAA | 0.339
CATGGGAA | -0.0149
CCGTTGCC | -0.253
AAGATGAA | 0.18
CTGTTACC | -0.03
AAAACCTA | 0.283
ATATAAAC | 0.161
CATTCGAA | 0.11
CCAAGAAC | -0.11
CAATATTA | 0.176
TATTTTCA | 0.201
TAACCCAA | 0.182
CGTCGCTC | -0.115
ACTAAAAC | 0.272
AATTAGTA | 0.263

Sequence | PBM E-score
TAGCTGGA | -0.0515
ACTCCCCG | 0.07
CCCGCCCC | 0.32
GTGGAGGA | -0.0464
AACGTTTC | 0.328
GGTGGGAA | 0.127
CCGAAAAG | 0.235
CGAAGCCC | -0.192
AGTTTTAG | 0.12
GATAAACA | 0.096
AGGTAGCC | -0.26
ACAATCCG | -0.0367
AATGTTAA | 0.102
AGGCCTAG | -0.218
ATTTAGGA | -0.039
CGGGCGTA | -0.0442
AGAATATA | 0.0722
TGTGGAAA | 0.286
CAAACTTC | 0.124
AATGTAAT | 0.187
ACAAAACG | 0.35
CGTCACAA | 0.108
CATTTAAG | -0.0794
TTCAAGAA | 0.247
CGATGAAG | 0.0893

Sequence | PBM E-score
ATTAAAAC | 0.313
CCAAACAA | 0.125
CTAGGGCA | -0.159
GCTTGATA | 0.083
ACAATATA | 0.271
AACTGGTA | -0.00841
CACACCCG | 0.0642
GGTCCATA | -0.111
GGGAAAAA | 0.272
CTGTGCAA | -0.101
AAATGATT | 0.197
ATTATCCA | 0.0202
CAAACCTA | 0.0393
GATTAATA | 0.246
ATAACATC | 0.0956
ACTAGGTC | -0.114
AACGTCCG | -0.102
CTTGAGGA | -0.147
CACTTATG | 0.00871
ATTTGTTG | 0.181
ACCTTTGA | 0.0506
ATGTAATA | 0.217
